{
  "source": "PubChem BioAssay AID1415",
  "about": "(NMMLSC, 2008)",
  "note": "Hit rate of the full screen: of about 220,000 compounds, about 710 (0.32%) were called active. The list comes from a sample in which actives are over-represented; it also holds similar structures and randomly drawn compounds. A number with no mark means an inactive call. Rule as the data show it: active = binding response below about 49% or above about 150%; inactive = in between.",
  "data": [
    {"biological_target": "Guanine nucleotide-binding protein G(o) subunit alpha (Homo sapiens) (UniProt P09471)", "sequence (P09471 whole entry, looked up)": "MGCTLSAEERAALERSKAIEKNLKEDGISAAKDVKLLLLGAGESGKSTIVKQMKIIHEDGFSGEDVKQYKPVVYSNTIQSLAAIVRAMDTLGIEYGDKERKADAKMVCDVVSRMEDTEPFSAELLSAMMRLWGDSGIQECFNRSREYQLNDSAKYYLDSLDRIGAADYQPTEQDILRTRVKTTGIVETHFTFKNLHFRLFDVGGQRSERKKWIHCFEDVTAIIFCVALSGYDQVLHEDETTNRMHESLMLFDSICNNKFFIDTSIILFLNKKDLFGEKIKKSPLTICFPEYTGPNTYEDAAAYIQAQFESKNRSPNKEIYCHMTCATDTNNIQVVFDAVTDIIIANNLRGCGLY", "experiment": "modulators of RGS4 binding to Galphao, primary screen, biochemical, multiplexed bead flow cytometry (AID 1415);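 also: fluorescent Galphao activated with aluminum fluoride binding bead-coupled RGS4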", "details": "at 10 µM, actives lie on both sides", "values": [
      {"smiles": "CS(=O)(=O)c1sc(C(=O)NC(=S)Nc2ccc(OC(F)(F)F)cc2)c2c1C=CCC2", "binding response (% of control)": "113%"},
      {"smiles": "COc1ccccc1CCNC(=O)c1cnccn1", "binding response (% of control)": "97.6%"},
      {"smiles": "CCOC(=O)NNc1cc(C(F)(F)F)ccn1", "binding response (% of control)": "169% [activator] (active)"},
      {"smiles": "COc1ccc(CC(=O)N/N=C(\\C)c2ccccn2)cc1", "binding response (% of control)": "91.7%"},
      {"smiles": "Cc1ccc(N(CC(O)CN2CCCC2)S(=O)(=O)c2ccccc2)cc1", "note": "(configuration not stated)", "binding response (% of control)": "101%"},
      {"smiles": "O=C(NNC1=C(C(=O)C(F)(F)F)CCC1)c1ccncc1", "binding response (% of control)": "86.6%"},
      {"smiles": "Cc1ccc(S(=O)(=O)N(C)CC(=O)N2CCc3ccccc32)cc1", "binding response (% of control)": "104%"},
      {"smiles": "O=C(Nc1cc(Cl)cc(Cl)c1)C(NCCCO)c1ccccc1", "note": "(configuration not stated)", "binding response (% of control)": "102%"},
      {"smiles": "C/C(=N\\NC(=S)NC(C)C)c1ccc(C(C)(C)C)cc1", "binding response (% of control)": "102%"},
      {"smiles": "CC(Nc1nc(N2CCN(CCO)CC2)nc2ccccc12)c1ccccc1", "note": "(configuration not stated)", "binding response (% of control)": "100%"},
      {"smiles": "COc1cc(OC)nc(NC(=O)CCl)n1", "binding response (% of control)": "101%"},
      {"smiles": "Cc1nc(N)[nH]c(=O)c1Oc1cccc(C(F)(F)F)c1", "binding response (% of control)": "99.6%"},
      {"smiles": "COc1ccccc1-n1c(-c2cc(-c3ccco3)[nH]n2)n[nH]c1=S", "binding response (% of control)": "7.03% (active)"},
      {"smiles": "O=C(c1ccc(Br)o1)N(c1ccccn1)C1CCCCC1", "binding response (% of control)": "92.3%"},
      {"smiles": "COc1ccc(C2=NOC(COC(=O)c3ccc4ccccc4n3)C2)cc1", "note": "(configuration not stated)", "binding response (% of control)": "99.3%"},
      {"smiles": "O=C(CSC1=NCCS1)Nc1nc(-c2ccccc2)cs1", "binding response (% of control)": "83.7%"},
      {"smiles": "Cc1nc(NNC(=O)c2ccccc2)cc(-c2ccccc2)n1", "binding response (% of control)": "101%"},
      {"smiles": "O=C(COC(=O)/C=C/c1ccc2c(c1)OCO2)NC1CCS(=O)(=O)C1", "note": "(configuration not stated)", "binding response (% of control)": "104%"},
      {"smiles": "CC(C)C(NS(=O)(=O)c1cccs1)C(=O)Nc1nc(C(C)(C)C)cs1", "note": "(configuration not stated)", "binding response (% of control)": "99%"},
      {"smiles": "COCCCN1C(=O)C(=O)/C(=C(/O)c2ccc3c(c2)CC(C)O3)C1c1cccnc1", "note": "(configuration not stated)", "binding response (% of control)": "95%"},
      {"smiles": "Cc1nc2cc(NC(=O)Nc3cccc(F)c3)ccc2n1C", "binding response (% of control)": "91.6%"},
      {"smiles": "C/C=C\\C=C\\C(=O)N1CC2(CC(c3cccc(NC(=O)/C(C)=C\\C)c3)=NO2)C[C@H]1C(N)=O", "note": "(some centres not stated)", "binding response (% of control)": "103%"},
      {"smiles": "CCOc1ccccc1NC(=O)CCN1CCN(S(=O)(=O)c2ccc(OC)cc2)CC1", "binding response (% of control)": "97%"},
      {"smiles": "Cc1cc(=O)n2[nH]c(-c3sccc3-n3c(C)ccc3C)cc2n1", "binding response (% of control)": "50.1% (active)"},
      {"smiles": "O=C(CCCCCn1c(=O)[nH]c2ccccc2c1=O)NCCc1c[nH]c2ccccc12", "binding response (% of control)": "100%"},
      {"smiles": "COC(=O)c1c(C(=O)OC)c(-c2cccc(C)c2)n2c1CS(=O)C2", "note": "(configuration not stated)", "binding response (% of control)": "91.5%"},
      {"smiles": "C=CCn1c(=NC(=O)c2ccc(S(=O)(=O)N3CCCC3)cc2)sc2cc(NC(C)=O)ccc21", "binding response (% of control)": "94.5%"},
      {"smiles": "CCOC(=O)C1Cn2c(nc3c(c2=O)C(C)(CC)Cc2ccccc2-3)S1", "note": "(configuration not stated)", "binding response (% of control)": "93%"},
      {"smiles": "NC(=O)CSc1c[nH]c2ccccc12", "binding response (% of control)": "30% (active)"},
      {"smiles": "Cc1ccc(C(=O)Nc2nc(N)n(-c3ccccc3)n2)cc1", "binding response (% of control)": "103%"},
      {"smiles": "Cc1cc2nc(C)n(CCCNC(=O)Nc3ccccc3)c2cc1C", "binding response (% of control)": "158% [activator] (active)"},
      {"smiles": "CCCC1C(c2ccccc2)C(C#N)(C#N)C2(C#N)CC1(N)NC2=O", "note": "(configuration not stated)", "binding response (% of control)": "162% [activator] (active)"},
      {"smiles": "C#CCOCCOCCOCCNc1nc(N2CCN(C(=O)[C@H](C(C)C)n3cc(CCO)nn3)CC2)nc(N2CCN(C(=O)[C@H]([C@@H](C)CC)n3cc(CCCN=C(N)N)nn3)CC2)n1", "binding response (% of control)": "101%"},
      {"smiles": "O=C(COc1ccc(/C=N/NC(=O)c2ccc(O)cc2)cc1)Nc1ccc([N+](=O)[O-])cc1", "binding response (% of control)": "103%"},
      {"smiles": "Cc1ccsc1/C=N/Nc1ccc(Cl)nn1", "binding response (% of control)": "108%"},
      {"smiles": "COCCNC(=S)Nc1cc(S(=O)(=O)N2CCOCC2)ccc1N1CCCCC1", "binding response (% of control)": "97.4%"},
      {"smiles": "C=CCc1cccc2cc(C(=O)NC3CCCC3)c(=O)oc12", "binding response (% of control)": "97.8%"},
      {"smiles": "CCOC(=O)C1=C(C)NC(=O)N(C(C)=O)C1c1ccc(Cl)cc1", "note": "(configuration not stated)", "binding response (% of control)": "115%"},
      {"smiles": "C#CCOCCOCCOCCNc1nc(N2CCN(C(=O)[C@H](CCC(=O)O)n3cc(C(N)CO)nn3)CC2)nc(N2CCN(C(=O)[C@H](CCCCN)n3cc(C(N)[C@H](C)CC)nn3)CC2)n1", "note": "(some centres not stated)", "binding response (% of control)": "102%"},
      {"smiles": "Cc1ccc(S(=O)(=O)CC(=O)Nc2c(C)n(C)n(-c3ccccc3)c2=O)cc1", "binding response (% of control)": "97.9%"},
      {"smiles": "Cc1ccc(N2C(=O)C3C(c4ccccc4)(C2=O)C3(c2ccccc2)c2ccccc2)cc1", "note": "(configuration not stated)", "binding response (% of control)": "8.37% (active)"},
      {"smiles": "CCOC(=O)c1ccc(NC(=O)c2nc[nH]c2C(=O)N[C@@H](CCCCNC(=O)OC(C)(C)C)C(=O)OC(C)(C)C)cc1", "binding response (% of control)": "96.7%"},
      {"smiles": "COC(=O)c1c(C)oc(C)c1S(=O)(=O)NCc1ccc(Cl)cc1", "binding response (% of control)": "98.2%"},
      {"smiles": "Cc1ccc(NC(=O)Nc2cccc(C(F)(F)F)c2)nc1", "binding response (% of control)": "99.7%"},
      {"smiles": "CCOc1ccccc1Oc1cn[nH]c1-c1ccc(OC)cc1O", "binding response (% of control)": "99%"},
      {"smiles": "CCOc1ccc(NC(=O)CSc2ncnc3c2sc2ccccc23)cc1", "binding response (% of control)": "103%"},
      {"smiles": "COc1cc(C2/C(=C(\\O)c3ccc4c(c3)CC(C)O4)C(=O)C(=O)N2Cc2ccco2)ccc1O", "note": "(configuration not stated)", "binding response (% of control)": "18.3% (active)"},
      {"smiles": "O=C(CSc1ccc([N+](=O)[O-])cn1)Nc1ccc(N2CCOCC2)c(Cl)c1", "binding response (% of control)": "94.7%"},
      {"smiles": "COc1ccc(CCNS(=O)(=O)c2cccc3cccnc23)cc1OC", "binding response (% of control)": "97.9%"},
      {"smiles": "FC(F)Oc1ccccc1C1CC(c2ccc(Br)s2)Nc2ncnn21", "note": "(configuration not stated)", "binding response (% of control)": "187% [activator] (active)"},
      {"smiles": "NC1=NC[C@@H](Cc2ccc(O)cc2)N1CC1CCCCC1", "binding response (% of control)": "87.1%"},
      {"smiles": "CCN(CC)CCn1cnc2c1c(=O)n(CCOC(=O)c1cc(OC)c(OC)c(OC)c1)c(=O)n2C", "binding response (% of control)": "155% [activator] (active)"},
      {"smiles": "CCOC(=O)c1c(C)[nH]c(C2=NNC(=NC(C)COC)SC2)c1C", "note": "(configuration not stated)", "binding response (% of control)": "92.4%"},
      {"smiles": "Cc1ccc(NC(=S)N2CCN(c3ncccn3)CC2)cc1C", "binding response (% of control)": "104%"},
      {"smiles": "O=C(CN(C(=O)c1csnn1)c1cccc(F)c1)NCc1ccc(F)cc1", "binding response (% of control)": "97.4%"},
      {"smiles": "CC(C(=O)O)n1cnc2sc3c(c2c1=O)CCCC3", "note": "(configuration not stated)", "binding response (% of control)": "94.7%"},
      {"smiles": "Cc1cc(NC(=O)COc2ccc(Cl)cc2Cl)n(CCC#N)n1", "binding response (% of control)": "94.6%"}
    ]}
  ]
}
